# Laboratory results reported in PubChem BioAssay AID504832 (National Center for Advancing Translational Sciences (NCATS), 2011).
# Hit rate of the full screen: of about 310,000 compounds, about 18,000 (5.8%) were called active. Inconclusive results (about 22%) are left out. Calls follow the shape of the dose curve; as a rule, active = well fitted inhibition curve with a large enough effect; inconclusive = small, poorly fitted or top-dose-only effect, or another doubt; inactive = no such curve, though single readings can be large or run the other way. Shown is part of a subset that was picked to be rich in actives.
# Experiment: Primary qHTS for delayed death inhibitors of the malarial parasite plastid, 48 hour incubation
# Details: P. falciparum luciferase growth in erythrocytes; series mostly up to 28.7 µM; activity change, negative = inhibition: at the top concentration
# Excerpt: The goal of this screen is to discover new antimalarial compounds that act by inhibiting the development of the apicoplast in the malarial parasite Plasmodium falciparum. The biochemical processes that make this organelle essential for erythrocytic stage parasites are not well understood. However, antibiotics such as azithromycin and tetracycline, which target the apicoplast translational machinery, have a potent antimalarial effect.
# We have developed a cell-based assay that measures parasite growth based on the expression of an integrated copy of a firefly luciferase reporter. To detect small molecules that cause this "delayed death" phenotype, erythrocytes infected with the luciferase-expressing parasites were incubated with compounds for either one or two generations, corresponding to 48 and 96 hours, respectively. Compounds that inhibit parasite growth in the second generation, but not the first, should be enriched in antimalarials that target the apicoplast. Growth inhibition is detected by a decrease in luciferase activity.
# Assay Provider: David Fidock and Eric Ekland, Columbia University
# Keywords: NIH Roadmap, MLPCN, MLI, MLSMR, qHTS, NCGC, qHTS, malaria, luciferase, viability
# Four microliters of culture medium (RPMI 1640 with 0.5% w/v Albumax (GIBCO), 24 mM sodium bicarbonate and 10 ug/mL gentamycin) were dispensed by a Multi-drop Combi into white solid 1536-well plates (Grenier) and 23 nL compound was added by a pin tool. Four microliters of infected erythrocytes (2% hematocrit, 0.1% parasitemia final concentration) in culture medium were dispensed and the plates incubated for 48 hours at 37 C in 5% CO2. Two microliters of luciferase detection reagent was added and luminescence was detected by a ViewLux (PerkinElmer) reader.
# % is scaled to controls: 0 for no effect and ±100 for the full control effect; potency is read from the fitted curve at half-maximal effect.
SMILES,"activity change, negative = inhibition",Potency
Nc1nc(NCc2ccccc2)n(-c2ccccc2)n1,-9% (inactive),
O=C(Nc1ccncc1)c1c(F)cccc1F,1.26% (inactive),
c1ccc2cc(CCCc3cc4ccccc4cn3)ncc2c1,41.5% (inactive),
Cc1cc(C)c(C2C3=C(Nc4c2c(C)nn4-c2ccccn2)c2ccccc2C3=O)c(C)c1 (configuration not stated),,9.28 µM (active)
COC(=O)c1ccc(CNC(=O)C2CCC(=O)N(Cc3cccc(F)c3)C2)cc1 (configuration not stated),-0.0903% (inactive),
Cc1ccc(NC(=O)CNCc2ccccn2)cc1S(=O)(=O)N(C)C,,16.5 µM (active)
CCOC(=O)c1c(N)n(Cc2ccccc2)c2nc3ccccc3nc12,,9.28 µM (active)
N#C[C@]1(S(=O)(=O)c2ccccc2)C[C@@H]2ON=C(c3cccc(Br)c3)[C@@H]2C1,-5.53% (inactive),
COC(=O)c1ccc(/C=N/NC(=O)C(=O)N2CCCCCC2)cc1,0.0405% (inactive),
Cc1c(C)c2ccc(OCC(=O)N3CCN(c4cccc(Cl)c4)CC3)cc2oc1=O,11.4% (inactive),
CCc1noc(C)c1C(=O)N1CCCSC1=Nc1ccccc1OC,-6.15% (inactive),
Cc1n[nH]c(=O)c2c(NC(=O)CSc3cc(Cl)ccc3Cl)oc(C)c12,10% (inactive),
CCCOc1ccc(Cc2c(O)nc(N)[nH]c2=O)cc1C,-5.97% (inactive),
CC(O)c1nc2ccccc2n1Cc1ccc([N+](=O)[O-])cc1 (configuration not stated),-3.37% (inactive),
COc1cc(S(=O)(=O)N2CCN=C2c2ccccc2)ccc1Cl,-8.03% (inactive),
COC(=O)c1sccc1NC(=O)c1ccc(Cl)cc1,12.9% (inactive),
O=C(NCCc1ccc(Cl)cc1)C1CCCN1C(=O)NCc1ccccc1 (configuration not stated),8.13% (inactive),
Cc1ccc(C(=O)N/C(=C\c2cn(S(=O)(=O)N(C)C)c3ccccc23)C(=O)N2CCCC2)cc1,,10.4 µM (active)
Cn1cccc1C(=O)N1CCc2ccccc2C1,11.9% (inactive),
COCC(C)OC(=O)c1c(N)n(CCCN2CCOCC2)c2nc3ccccc3nc12 (configuration not stated),-7.36% (inactive),
CN(C)CCCO/N=C(\c1ccccc1)c1ccncc1,2.21% (inactive),
Cc1ccc(NC(=O)c2cccs2)cc1S(=O)(=O)N(C)C,6.38% (inactive),
Cn1cncc1COC(=O)c1ccc(Cl)cc1,0.158% (inactive),
C/C(=C\c1ccco1)C1Nc2cccc3cccc(c23)N1,3.63% (inactive),
CCc1ccc2c(c1)C1(NN=C(c3ccccc3)S1)C(=O)N2 (configuration not stated),,3.7 µM (active)
N#Cc1ccc(C(=O)OCC(=O)NC(=O)NC2CCCCC2)cc1,11.7% (inactive),

SMILES,"activity change, negative = inhibition",Potency
Cc1c(C(C)CCCO)oc(=O)c2c1Oc1c(C)c(C(C)C[C@@H](C)O)oc(=O)c1C2 (some centres not stated),-39.1% (inactive),
CCCCCCCCC(=O)NCCOc1ccccc1,13% (inactive),
COc1cc(OC)nc(N/N=C(\c2ccccc2)c2ccncc2)n1,,14.7 µM (active)
Cc1nc2sc(C(c3ccco3)N3CCOCC3)c(O)n2n1 (configuration not stated),1.8% (inactive),
Cc1ccc2oc(C(=O)N3CCN(C)C[C@@H]3C(C)C)c(C)c2c1,3.18% (inactive),
Cc1ccc2nc(C)c3c(c2c1)N(c1ccccc1)CC3,,5.86 µM (active)
Cc1ccc(C(=O)COC(=O)CCN2C(=O)C3C4CCC(C4)C3C2=O)cc1C (configuration not stated),49.8% (inactive),
CC(=O)N(C)c1ccc(NC(=O)Nc2cccc3ccccc23)cc1,66.8% (inactive),
Cc1ccc(C(=O)N/C(=C/c2cccs2)C(=O)N2CCCCC2)cc1,11.9% (inactive),
COc1cc(OC)nc(NC(=O)CCl)n1,7.41% (inactive),
CCc1ccc2c(c1)C(c1ccc([N+](=O)[O-])cc1)=NNC(c1ccccc1)=N2,4.15% (inactive),
N#Cc1ccc(OCC(=O)NC(=O)NC2CCS(=O)(=O)C2)cc1 (configuration not stated),-8.11% (inactive),
COC(=O)C1=C(c2ccc(Cl)c(C(F)(F)F)c2)C[C@@H]2CC[C@H]1N2C(=O)NC1CC1,,14.7 µM (active)
CCO[C@@H]1OC(C(=O)N2CCOCC2)=C[C@H](C)[C@H]1CCCO,12.4% (inactive),
Cc1sc(NC(=O)c2ccc3ncsc3c2)c(C(N)=O)c1C,112% (inactive),
O=C(NCc1ccncc1)C1CCCN(S(=O)(=O)c2ccc(Br)cc2)C1 (configuration not stated),-2.51% (inactive),
Cc1cccc(N2CCN(c3ccc(NC(=O)/C=C\C(=O)O)cc3)CC2)c1,,8.28 µM (active)
CC1CCN(C(=O)Cn2nnnc2CN2CCOCC2)CC1,5.66% (inactive),
COC(=O)c1ccc(NCC(=O)N2CCCCCC2)cc1,190% (inactive),
CC1=CC(=Cc2sc3ccccc3[n+]2C)C=C(C)O1,,0.928 µM (active)
O=C(Nc1cccc(Cl)c1)OCc1ccccn1,93% (inactive),
COc1ccc(-c2cc(C(=O)N3CCN(c4ccc(F)cc4)CC3)no2)cc1,1.13% (inactive),
Cc1c(C)c(C)c(S(=O)(=O)N2CCC3(CC2)OCCO3)c(C)c1C,14.3% (inactive),
COC(=O)C1=C(c2ccc(F)cc2F)C[C@@H]2CC[C@H]1N2C(=O)NC1CC1,17.9% (inactive),
CC(C)CC(=O)Nc1ccc(Cc2ccncc2)cc1,5.98% (inactive),
CCCn1c(C(Cc2ccccc2)NC(=O)COC)nc2ccccc21 (configuration not stated),-6.33% (inactive),

SMILES,"activity change, negative = inhibition",Potency
Cc1cccc(NC(=O)CSc2nnc(-c3ccco3)o2)c1,14.3% (inactive),
COc1cc(C(=O)NCC(=O)NCCSc2ccc(Br)cc2)cc(OC)c1OC,37.5% (inactive),
CC(C)c1ccc(S(=O)(=O)NC2CCCC2)cc1,21.3% (inactive),
O=C(O)c1cccc(S(=O)(=O)N2CC=C(c3ccccc3)CC2)c1,-23.1% (inactive),
CCO[C@H]1OC(C(=O)N2CCOCC2)=C[C@@H](c2ccc3c(c2)OCO3)[C@@H]1CCCO,39.8% (inactive),
O=C(NCc1ccccc1Cl)C1CCN(S(=O)(=O)c2cccc3nonc23)CC1,5.07% (inactive),
Cc1cc(C(=O)COc2ccccc2Cl)c(C)n1C1CC1,48.6% (inactive),
O=c1cc(O)c(-c2cccc(C(F)(F)F)c2)c(Cl)[nH]1,9.62% (inactive),
CC1CN(C(=S)Nc2ccc(S(N)(=O)=O)cc2)CC(C)O1 (configuration not stated),-0.819% (inactive),
O=C(c1ccc(Br)o1)N1CCN(CCOc2ccccc2)CC1,2.93% (inactive),
CCCC(NC(=O)c1ccccc1)c1nc2ccccc2n1Cc1ccc(C(=O)OC)o1 (configuration not stated),,13.1 µM (active)
Cc1ccn2c(=O)nc(SCC(=O)NCc3ccc(F)cc3)nc2c1,-12% (inactive),
CCC(C)(C)NC(=O)CN(C(=O)CCC(=O)Nc1nccs1)c1ccc2c(c1)OCO2,-19.2% (inactive),
COC(=O)C1=C(c2ccccc2OCc2ccccc2)C[C@@H]2CC[C@H]1N2C(=O)NCc1ccc(OC)cc1,,13.1 µM (active)
O=C(c1cccnc1NCc1ccccc1)N1CCOCC1,6.15% (inactive),
COc1ccc(C2CC(c3cccs3)=NN2C(=O)CCC(=O)O)cc1OC (configuration not stated),-0.475% (inactive),
CCCCCCCCCc1ccc(OCCOCCOCCOCCOCCOCCOCCOCCOCCO)cc1,,8.49 µM (active)
Brc1ccccc1C1Nc2cccc3cccc(c23)N1,,13.1 µM (active)
COc1ccc(CNC(=O)C2CCN(C(=O)c3ccccc3)CC2)cc1,-3.24% (inactive),
O=C1c2cccc(OCC(=O)N3N=C(c4cccs4)CC3c3ccc(F)cc3)c2CCN1Cc1ccccc1 (configuration not stated),,7.38 µM (active)
Cc1ccc(C(=O)Nc2ccc(C)c(S(=O)(=O)N(C)C)c2)s1,241% (inactive),
CN(C(=O)COC(=O)c1nc(Cl)ccc1Cl)C1CCS(=O)(=O)C1 (configuration not stated),2.04% (inactive),
CCc1ccc(NC(=O)Nc2ccncc2)cc1,,13.1 µM (active)
O=C(O)c1ccc(NC(=O)c2ccc(COc3ccc(Cl)cc3)o2)cc1,-0.403% (inactive),
CCc1ccc(NC(=O)N[C@H](C(=O)O)C(C)CC)cc1 (some centres not stated),22.8% (inactive),
Cc1cccc(N(C)C(=O)c2cc(S(=O)(=O)N3CCCCC3)c[nH]2)c1,8.72% (inactive),

SMILES,"activity change, negative = inhibition",Potency
COc1cccc(OCc2nnc3n2N=C(c2ccccc2)C(CC(=O)O)S3)c1 (configuration not stated),-4.69% (inactive),
CCC(=O)Nc1c(S(=O)(=O)c2ccccc2)c2nc3ccccc3nc2n1Cc1ccccc1,-9.82% (inactive),
CNC(=O)c1sc(Nc2ccc(OCc3ccccc3)cc2)nc1C,-17.7% (inactive),
CCN(CC(=O)Nc1ccccc1OC)C(=O)CC1CC2CCC1C2 (configuration not stated),-19% (inactive),
COc1cccc(CNS(=O)(=O)c2ccc3c(c2)N(C(C)=O)CCS3)c1,-9.9% (inactive),
Cc1ccc(-c2noc(CNC(=O)c3ccoc3C)n2)cc1,33.4% (inactive),
O=C1Nc2ccccc2C12Nc1ccccc1S2 (configuration not stated),-8.82% (inactive),
COc1ccc(CNC(=O)C2CCN(S(C)(=O)=O)CC2)cc1,0% (inactive),
COc1ccccc1C1SCCN1C(=O)c1ccc([N+](=O)[O-])cc1 (configuration not stated),-5.95% (inactive),
C=C1c2c(Cl)ccc(O)c2C(O)=C2C(=O)[C@]3(O)C(O)=C(C(N)=O)C(=O)[C@@H](N(C)C)[C@@H]3[C@@H](O)C12 (some centres not stated),,2.33 µM (active)
O=C(c1cccs1)N1CCN(C(=O)N2CCOCC2)CC1,16.9% (inactive),
CCCCN1C(=O)C(=O)N(CC(=O)Nc2cccc(C(C)=O)c2)C1=O,12.2% (inactive),
CCCCCc1ccc(-c2ccc(OCC)cc2)nc1,78.2% (inactive),
O=C(CCc1ccccc1)Nc1cccc(-c2nnc(-c3ccco3)o2)c1,,10.4 µM (active)
CCOc1ccc(NC(=O)CC(Cc2ccc(Cl)cc2)C(=O)O)cc1 (configuration not stated),31.6% (inactive),
Cc1ccccc1C(=O)N1CCC(C(=O)Oc2ccc(C#N)cc2)CC1,10% (inactive),
COc1ccc(C2CC(c3ccccc3)=NN2C(=O)COC(=O)COc2ccccc2)cc1 (configuration not stated),-0.759% (inactive),
COc1ccccc1N1CC(C(=O)NCCN2C(=O)S/C(=C\c3cccnc3)C2=O)CC1=O (configuration not stated),-2.32% (inactive),
Cc1cccc(N2CCN(C(=O)c3ccccc3NC(=O)C3CCCCC3C(=O)O)CC2)c1 (configuration not stated),-6.43% (inactive),
CSc1ccc(NC(=O)/C=C/C(=O)O)cc1,18.7% (inactive),
CN(C)[C@@H]1C(=O)C(C(N)=O)=C(O)[C@@]2(O)C(=O)C3=C(O)c4c(O)ccc(Cl)c4[C@@H](O)[C@H]3C[C@@H]12,,2.08 µM (active)
CC(C)CC(O)C1CCN(C(=O)CCc2nnc(-c3ccc4c(c3)OCO4)o2)CC1 (configuration not stated),-7.2% (inactive),
COc1ccc(C(=O)N2CCc3cc(OC)c(OC)cc3C2c2cccc([N+](=O)[O-])c2)cc1 (configuration not stated),,6.57 µM (active)
O=C(NC1CCCCC1)c1ccc(-c2ccc(Cl)cc2)o1,129% (inactive),
